# Results taken from PubChem BioAssay AID463173 (ICCB-Longwood Screening Facility, Harvard Medical School, 2010).
# The whole screen tested about 52,000 compounds, of which about 4,300 (8.3%) were called active. The list comes from a sample in which actives are over-represented; it also holds similar structures and randomly drawn compounds. Values without a mark were called inactive. No stated cut-off is given here; in the data, active means survival mostly below about 52% (no sharp cut-off); inactive means mostly above about 56%.
# Tested on: DeltatarO mutant
# Assay: growth inhibition of S. aureus wild type versus tarO mutant, primary screen, teichoic acid synthesis inhibitors, RN4220, OD600 (AID 463173)
# Settings: OD600, 18 h, stronger effect = lower value, screened at 18.75 µg/mL (by protocol)
row,SMILES,survival
1,COc1ccc(S(=O)(=O)N(CCc2ccccc2)CC(=O)NCc2ccccc2)cc1OC,62%
2,COc1ccc(-c2cc3ccc(O)c(CN4CCC(C)CC4)c3oc2=O)cc1OC,52% (active)
3,Cc1ccc(Cl)cc1NC(=O)C1CCCN(S(=O)(=O)c2c(C)noc2/C=C/N(C)C)C1 (configuration not stated),51%
4,Cc1cccc(NC(=O)c2cc3c(=O)n(Cc4ccco4)ccc3nc2C)c1,87%
5,Cc1ccc(-n2ncc3c(NCc4ccccc4)ncnc32)cc1Cl,-4% (active)
6,COc1ccc(CCNS(=O)(=O)c2c(C)nc3sccn3c2=O)cc1OC,64%
7,O=C(COCc1cc(-c2cccs2)on1)N1CCN(c2cccc(Cl)c2)CC1,37% (active)
8,COc1ccc(Nc2oc(/C=C/c3cccc(OC)c3)nc2C#N)cc1,100%
9,CCCCOc1ccc(C(=O)N2CCN(CCc3ccccn3)CC2)cc1,51%
10,OC(CNCc1ccccn1)COc1ccc(OCC(O)CNCc2ccccn2)cc1 (configuration not stated),96%
11,CC1=C(C(=O)Nc2cccc(C(F)(F)F)c2)C(c2ccccc2)n2ncnc2N1 (configuration not stated),103%
12,O=C(CN(c1ccc2c(c1)OCCO2)S(=O)(=O)c1ccccc1)NCc1ccco1,85%
13,COc1ccc(CNC(=O)CSc2n[nH]c(-c3ccc(F)cc3)n2)cc1,109%
14,CCC(CC)C(=O)N1CCc2cc(OC)c(OC)cc2C1COc1ccc2c(C)cc(=O)oc2c1 (configuration not stated),83%
15,Cc1ccc(CN2C(=O)SC(Nc3ccccc3)C2=O)cc1 (configuration not stated),40% (active)
16,COc1ccc(N2CCN(C(=O)NCc3noc4ccccc34)CC2)cc1,42%
17,CCOC(=O)c1[nH]cnc1C(=O)Nc1ccc(F)cc1,64%
18,CCn1cc2nc(SCc3ccccc3)n(Cc3ccc(C)cc3)c(=O)c2n1,93%
19,Cc1ccc(/C=C(\C#N)c2nc(-c3ccc(-c4ccccc4)cc3)cs2)cc1,57%
20,O=C(Nc1ccc2nn(-c3ccc(Cl)cc3)nc2c1)c1cc2ccccc2o1,65%
21,O=C(NCCc1ccc(Cl)cc1)c1ccc2c(c1)N(Cc1ccccc1)CCS2,102%
22,CCOC(=O)c1noc2ncn(CC(=O)Nc3ccc(F)cc3Cl)c(=O)c12,-5% (active)
23,CCC(Cc1ccccc1)NC(=O)c1cccc(Nc2nc3ccccc3nc2-n2nc(C)cc2C)c1 (configuration not stated),63%
24,Cc1nc(SCC(=O)Nc2ccc(Br)cc2)[nH]c(=O)c1Cc1ccccc1,59%
25,N#C/C(=C\c1ccc(F)cc1)C(=O)NCC1CCCO1 (configuration not stated),68%

row,SMILES,survival
1,Cc1ccc(C(=O)Nc2nnc(S(=O)(=O)N(C)Cc3ccc(F)cc3)s2)cc1,60%
2,CC1CCc2c(sc3nnn(CC(=O)Nc4cccc(C(F)(F)F)c4)c(=O)c23)C1 (configuration not stated),70%
3,COc1ccccc1N1CCN(C(=O)c2ccc3c(c2)CCN3S(=O)(=O)c2ccccc2)CC1,62%
4,COc1cccc(NC(=O)CSc2nc(=O)n(Cc3ccco3)c3c2CCC3)c1,90%
5,O=C(NCCSc1c(-c2ccc(Cl)cc2)[nH]c2ccccc12)c1ccc(S(=O)(=O)N2CCOCC2)cc1,68%
6,Cc1nc2ccn(Cc3ccco3)c(=O)c2cc1C(=O)NCc1ccccc1,79%
7,Cc1ccc(S(=O)(=O)Cc2ccc(C(=O)N3CCN(c4cccc(Cl)c4)CC3)o2)cc1,75%
8,Cc1ccc2onc(CC(=O)Nc3ccc(C(C)C)cc3)c2c1,46% (active)
9,COC(=O)c1ccccc1NC(=O)c1ccc2c(Cl)c3c(nc2c1)CCCC3,80%
10,COc1ccc(S(=O)(=O)N(CC(=O)Nc2cc(C)cc(C)c2)c2ccc(Cl)cc2)cc1,77%
11,Cc1nc2ccc(C(=O)N3CCN(Cc4ccccc4)CC3)cc2[nH]1,104%
12,Cc1cccc(N2CCN(C(=O)CCc3nnc4n(CC(C)C)c(=O)c5ccccc5n34)CC2)c1C,74%
13,Cc1ccc2c(c1)-c1onc(C(=O)N(C)c3ccc(F)cc3)c1CO2,65%
14,COc1cccc(-n2c(-c3ccccc3F)nc3c(cnn3-c3ccc(C)cc3)c2=O)c1,75%
15,Cc1cc(=O)[nH]c2nnc(SCc3ccc(C(F)(F)F)cc3)n12,74%
16,Cc1ccc(-n2c(=O)c3ccccc3n(CC(=O)Nc3cccc(C(F)(F)F)c3)c2=O)cc1,63%
17,COc1ccc(C2CC(=O)c3cc(-c4nc(-c5ccc(Cl)cc5)cs4)c(=O)[nH]c3C2)cc1OC (configuration not stated),59%
18,CC(C)c1ccc(NC(=O)CN2CCC(n3nnc4ccccc43)CC2)cc1,69%
19,COc1ccc(Cl)cc1NC(=O)c1cc2c(s1)-c1ccccc1OC2,74%
20,O=C(Nc1ccc2oc(-c3ccc4ccccc4c3)nc2c1)c1ccc(Cl)c(Cl)c1,83%
21,Cc1cc(C)n(-c2nc3ccccc3nc2Nc2cccc(C(=O)NCCc3ccccc3)c2)n1,93%
22,c1ccc(-c2cc3ccsc3s2)cc1,99%
23,CCN(CC)CCCNC(=O)CSc1c2c(nc3cc(Cl)ccc13)CCCC2,109%
24,CCOC(=O)c1c(NC(=O)COc2ccccc2Br)sc2c1CCCCC2,40% (active)
25,Cc1ccc(CNc2nc3c(c(=O)n(C)c(=O)n3C)n2Cc2ccc(Cl)cc2)cc1,54%

row,SMILES,survival
1,CCc1ccc(C(=O)CC2(O)C(=O)N(CCc3ccccc3)c3ccc(Br)cc32)cc1 (configuration not stated),52%
2,O=C(Cn1c(=O)n(-c2ccccc2)c(=O)c2ccc(C(=O)NCc3ccc4c(c3)OCO4)cc21)Nc1ccc(F)cc1,64%
3,FC(F)(F)c1cccc(Nc2nc3nonc3nc2Nc2ccc(Cl)cc2)c1,-16% (active)
4,CCCC12CN3CC(CCC)(CN(C1)C3c1ccc(OC(C)C)cc1)C2=O (configuration not stated),21% (active)
5,COc1ccc(OC(C)C(=O)NCc2nc(-c3cccc(C)c3)no2)cc1 (configuration not stated),61%
6,Cc1ccccc1N1CCN(S(=O)(=O)c2nnc(NC(=O)c3ccccc3)s2)CC1,26% (active)
7,CC1=C(C(=O)Nc2cccc(C(F)(F)F)c2)C2(CCN(C(C)C)CC2)OC1=O,84%
8,CCCSc1ncc(Cl)c(C(=O)Nc2c(C(=O)c3ccc(F)cc3)oc3ccccc23)n1,44% (active)
9,Cc1ccc(CNC(=O)CCSCc2ccccc2F)cc1,78%
10,CCOC(=O)c1c(NC(=O)/C=C/c2ccccc2)sc2c1CCCC2,75%
11,Cc1ccc(NC(=O)CCn2nc(C)c3c(C)n(-c4ccccc4)nc3c2=O)cc1Cl,117%
12,COc1ccc(-c2noc(CSc3nc4ccccc4[nH]3)n2)cc1OC,62%
13,CCOc1ccc(CCNC(=O)Cn2ccc3cc(S(=O)(=O)N4CCCCCC4)ccc32)cc1,126%
14,COC(=O)c1ccccc1NC(=O)Cc1noc2ccc(C)cc12,39% (active)
15,CCOc1ccc(C(c2c(O)cc(C)n(Cc3ccco3)c2=O)N2CCN(c3ccccc3)CC2)cc1 (configuration not stated),75%
16,CC1CCc2nc(NC(=O)COc3ccc(C(C)(C)C)cc3)sc2C1 (configuration not stated),80%
17,c1ccc2c(c1)[nH]c1nc(NN=C3CCC(=NNc4nnc5c(n4)[nH]c4ccccc45)CC3)nnc12,93%
18,CCOC(=O)c1oc2c(c1C)-c1nn(Cc3ccccc3Cl)cc1CC2,38% (active)
19,COc1cc(OC)c(NC(=O)c2ccc(-n3cnc4cccnc43)cc2)cc1Cl,52% (active)
20,COc1ccc(-c2nc3ccccc3n3c(-c4ccccc4)c4c(=O)n(C)c(=O)n(C)c4c23)cc1,80%
21,CCCCn1c(SCC(=O)Nc2cccc(OC)c2)nc2c(sc3ccccc32)c1=O,88%
22,CCOC(=O)c1c(C)n(-c2ccccc2)c2ccc(OC(=O)c3ccccc3Cl)cc12,54%
23,CCc1ccc(OCC(=O)N(Cc2ccc(Cl)cc2)C2CCS(=O)(=O)C2)cc1 (configuration not stated),57% (active)
24,CCc1ccc(S(=O)(=O)Nc2ccc3c(c2)n(C)c(=O)c(=O)n3C)cc1,79%
25,CCn1c(SCc2cccc(Br)c2)nnc1-c1nonc1NC(C)=O,108%

row,SMILES,survival
1,Cc1ccc(C)c(N2CCN(CCCNC(=O)c3cnn(-c4cccc(Cl)c4)c3C3CCN(C(=O)OC(C)(C)C)CC3)CC2)c1,52% (active)
2,Cc1ccc(N2CCN(C(=O)C3CCN(c4ncnc5c4nc4n5CCCCC4)CC3)CC2)c(C)c1,79%
3,Cn1c(-c2ccccc2)cnc1NC(=O)c1ccc(F)cc1,81%
4,Cc1ccc2nc(-c3cccs3)c(Nc3ccc4c(c3)OCCO4)n2c1,99%
5,CC(C)Oc1ccc(CNC(=O)c2cc3cccc4c3n2CC(C)S4)cc1 (configuration not stated),91%
6,COc1cc(OC)cc(-n2c(=O)c3ccccc3n(Cc3ccccc3C#N)c2=O)c1,128%
7,Cc1cccc(-c2nc3cc(NC(=O)c4ccc(OCC(C)C)cc4)ccc3o2)c1,113%
8,COc1ccccc1NC(=O)c1ccc2c(Cl)c3c(nc2c1)CCCC3,15% (active)
9,Cc1ccccc1NC(=O)c1ccccc1NC(=O)c1ccccc1Cl,72%
10,Cc1ccc(NC(=O)N2CCC(CN3CCCC3)CC2)c(C)c1,80%
11,COc1ccc(CNC(=O)Cn2c(SCC(=O)Nc3ccc(OC)cc3)nc3ccccc32)cc1,89%
12,CCn1c(CNc2nc(-c3ccccc3)cs2)nnc1SCC(=O)c1ccc(OC)cc1,87%
13,Cc1ccc(NC(=O)C(=O)NCC(c2cccnc2)N2CCc3ccccc32)cc1Cl (configuration not stated),97%
14,CCOc1ccc(C(=O)NCc2nc(-c3ccc(Cl)cc3)no2)cc1OCC,49%
15,Cc1cccc(CNC(=O)c2ccc3nc(Cc4ccccc4)oc3c2)c1,124%
16,Cc1ccc2nc(-c3ccc(NC(=O)COc4c(C)ccc(C)c4C)cc3)sc2c1,38% (active)
17,COc1cc(Cn2c(=O)sc3ccccc32)ccc1OC(C)C,40% (active)
18,COc1ccc(S(=O)(=O)N(CCc2ccccc2)CC(=O)Nc2cc(C)cc(C)c2)cc1OC,54%
19,O=C(c1ccc2c(Cl)c3c(nc2c1)CCCC3)N1CCN(c2ccc(Cl)cc2)CC1,92%
20,CC(=O)c1cccc(NC(=O)CN2C(=O)c3ccccc3Sc3ncccc32)c1,95%
21,COc1ccc(OC)c(S(=O)(=O)NCCc2csc3nc(-c4ccccc4)nn23)c1,-1% (active)
22,CCc1ccc(OC(C)C(=O)Nc2c(C(=O)c3ccccc3)oc3ccccc23)cc1 (configuration not stated),38%
